Experimental data reported in PubChem BioAssay (NCI).
The panel holds about 83,000 compounds, 20% with a hit somewhere; the sample as a whole holds those more often.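 Step 1: grow cells in 96-well plates. Step 2: add test compound at a single concentration. Step 3: incubate 48 h. Step 4: record percent growth.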 A number with no mark means an inactive call. The source made the active and inactive calls. How the source made its calls: active means growth percent below 10; inactive means the rest.

tested on: HL-60(TB) leukemia; test: NCI-60 one-dose screen, 48 h (100 = growth as untreated, 0 = no growth, -100 = all killed); details: 10 µM unless noted

SMILES | growth
COc1ccc2c(c1)c(-c1nc(-c3cn(C)c4ncccc34)cs1)cn2CCN | 55.7%
Cc1ccc(/C=C/C(=O)c2ccc(NC(=O)CSc3nc4c([nH]3)c(=O)n(C)c(=O)n4C)cc2)c(C)c1 | 94.5%
O=C(Nc1cccc(-n2cc(-c3ccncc3)c(-c3ccc(O)c(Cl)c3)n2)c1)Nc1ccc(Cl)c(C(F)(F)F)c1 | -2.7% (active)
CC1(C)C(N)=Nc2cc(OCCCCN3Cc4ccccc4C3)c(OCC3CC3)cc21 | 99.7%
O=c1[nH]nc(-c2ccc(Br)cc2)c2sc(NC(=S)Nc3ccc(Cl)cc3)nc12 | 94.2%
c1ccc(-c2n(Cc3ccc4ccccc4c3)c3ccccc3[n+]2Cc2ccc3ccccc3c2)cc1 | -49.3% (active)
O=C(/C=C/c1ccccc1)N(C1CCCCC1)C1CCCCC1 | 74%
CCCCCCCCCCCCNC(=O)N[C@H](C(=O)N[C@H]1/C=C/CCNC(=O)/C=C/[C@H](C)NC1=O)C(C)C | -25.2% (active)
CCOC(=O)/C(=C/c1ccc(OC)cc1)N(CC)CC | 98%
CCN(CC)CCCCNc1ccc(NCCCCN(CC)CC)c2c1C(=O)c1ccccc1C2=O | 70%
CN(C)C[C@@H]1CCn2cc(c3ccccc32)C2=C(C(=O)NC2=O)c2cn(c3ccccc23)CCO1 | -23.5% (active)
O=C(O)COc1c(Cl)cc([N+](=O)[O-])cc1Cl | 87.1%
O=S(=O)(NCCCNc1nccc(-c2c(-c3ccc(F)cc3)nc3sccn23)n1)c1ccc2ccccc2c1 | 34.8%
